# This is part of a sample that, as a whole, favours compounds with a hit. Of some 83,000 tested, about 20% had one in any assay.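 Compound tested at a single concentration for 48 hours in 96-well plates; a percent growth value below 10 was scored as active.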 A number with no mark means an inactive call. Activity calls are given as the source filed them.
# Legend:
# Assay in all cases: NCI-60 one-dose screen, 48 h (100 = growth as untreated, 0 = no growth, -100 = all killed)
# Conditions in all cases: 10 µM unless noted
# [1] = system: NCI-H23 lung
# [2] = system: NCI-H226 lung
# [3] = system: NCI-H322M lung
# [4] = system: HOP-62 NSCLC
# [5] = system: NCI-H460 lung
# [6] = system: HOP-92 NSCLC
# [7] = system: NCI-H522 lung
# [8] = system: A549/ATCC NSCLC
# [9] = system: 786-0 renal
# [10] = system: COLO 205 colon
# [11] = system: DU-145 prostate
# [12] = system: K-562 leukemia
# [13] = system: MALME-3M melanoma
# [14] = system: MDA-MB-231 breast
# [15] = system: RXF 393 renal
# [16] = system: SF-268 CNS
# [17] = system: SF-539 CNS
# [18] = system: UACC-257 melanoma
# [19] = system: M14 melanoma
# [20] = system: SF-295 CNS
Compound,growth [1],growth [2],growth [3],growth [4],growth [5],growth [6],growth [7],growth [8],growth [9],growth [10],growth [11],growth [12],growth [13],growth [14],growth [15],growth [16],growth [17],growth [18],growth [19],growth [20]
O=C(NCC(c1ccsc1)N1CCCCCC1)c1ccc(C(F)(F)F)cc1 (centres undefined),93%,91.9%,99.9%,113%,100%,99%,92.8%,96.5%,96.9%,102%,105%,83.7%,98.5%,85.1%,85.7%,98.3%,108%,108%,93%,–
O=C(CS)OCC(COC(=O)CS)(COC(=O)CS)COC(=O)CS,85%,98.1%,58.3%,105%,75.2%,108%,76.4%,93.9%,103%,105%,95.3%,34.3%,89.6%,104%,98.8%,82.7%,98.4%,59.3%,18.1%,–
O=C(O)C1[S][Sb]([CH](C(=O)O)[CH](C(=O)O)[Sb]2[S]C(C(=O)O)C(C(=O)O)[S]2)[S]C1C(=O)O (centres undefined),104%,105%,95.8%,123%,84.6%,91.6%,42.4%,89.2%,93.7%,114%,97.1%,76%,31.3%,88.2%,103%,104%,76.3%,89.3%,74.5%,–
COc1ccc(-c2nnc(SCC(=O)Nc3ccc(C(=O)/C=C/c4ccc(Cl)cc4)cc3)n2-c2ccccc2)cc1,91.1%,103%,118%,100%,106%,105%,84%,88.5%,97.4%,107%,101%,96.7%,112%,79.6%,106%,91%,101%,115%,85.9%,–
CC(=O)[C@@]1(O)[C@H](C)C[C@H]2[C@@H]3C=C(C)C4=Cc5c(cnn5-c5ccccc5)C[C@]4(C)[C@H]3[C@@H](O)C[C@@]21C,32.4%,63.3%,75.9%,34.8%,-20.5% (active),13.2%,-2.67% (active),14.5%,-9.28% (active),-23.8% (active),54.6%,-60.9% (active),41.8%,26.1%,–,27.9%,-21.8% (active),54.6%,43.7%,-49.1% (active)
CCCCN(CCCC)CCC(=O)c1ccc(OC)c2ccccc12,111%,95.7%,104%,101%,109%,-13.7% (active),90.6%,80.1%,65.5%,60.1%,79.4%,67.1%,124%,106%,–,95%,87%,86.4%,104%,100%
COc1ccc(-c2cnc3ccnn3c2-c2cc(OC)c(OC)c(OC)c2)cc1,42.7%,65.5%,55.8%,40%,11.1%,103%,10.1%,46.8%,40.3%,-31.2% (active),20%,5.43% (active),67.5%,50.3%,1.8% (active),53.3%,-13.4% (active),58.4%,21.5%,–
CCCCCCCCCCCCCC(=S)NCCCC[C@H](NC(=O)OCc1ccccc1)C(=O)Nc1ccccc1,37.2%,60.8%,95.2%,58.4%,45.5%,19.8%,27.6%,49.3%,48.8%,55.6%,52.4%,17.1%,83.6%,17.5%,69.1%,43.3%,75.3%,69.1%,37.3%,–
[O-]/[N+](=C\c1ccccc1)CC1(O)CCCCC1,104%,99.5%,112%,109%,103%,78%,93.7%,101%,109%,117%,109%,95.7%,108%,101%,107%,105%,97%,102%,109%,–
OC(c1cc(-c2ccc(C(F)(F)F)cc2)nc(-c2ccc(C(F)(F)F)cc2)c1)C1CCCCN1 (centres undefined),-60.2% (active),-71.2% (active),-79.5% (active),-86.9% (active),-67.7% (active),-81.9% (active),-78.7% (active),-84.4% (active),-75.4% (active),-79.6% (active),-94.9% (active),-73.6% (active),-64.7% (active),-71% (active),-86% (active),-83.9% (active),-77.3% (active),-76% (active),-80.1% (active),–
CCc1ccc(Nc2ncnc3c2cnn3-c2cccc(Br)c2)cc1,96.1%,85.7%,105%,84%,102%,91.8%,89.1%,97.2%,106%,104%,104%,106%,99%,103%,100%,98%,102%,88.6%,98.6%,–
CCCCNCC(O)c1cc(-c2ccc(C(F)(F)F)cc2)nc(-c2ccc(C(F)(F)F)cc2)c1 (centres undefined),-63.9% (active),-76.2% (active),-74.3% (active),-90.5% (active),-76.7% (active),-86% (active),-79% (active),-83.5% (active),-78.7% (active),-87.2% (active),6.08% (active),-59.5% (active),-41.6% (active),-71.9% (active),-94.4% (active),-86% (active),-74.9% (active),-70.3% (active),-79.7% (active),–
CCOc1c(C#N)c2c(N)ncnc2n1C1OC(CO)C(O)C1O (centres undefined),50.6%,71.8%,76.6%,76.6%,0.566% (active),50.1%,-22.4% (active),8.54% (active),76.1%,8.97% (active),-10.5% (active),0.169% (active),59.2%,87.1%,–,25.2%,62.5%,83.5%,35%,71.3%
COc1cc2c(cc1OC)C(=O)OC2,118%,93.4%,116%,113%,110%,75.5%,111%,104%,114%,134%,109%,118%,124%,102%,–,100%,97%,13.3%,119%,102%
O=C(NNC(=S)Nc1ccccc1)c1ccc(Nc2ncnc3c2cnn3-c2cccc(Br)c2)cc1,99.8%,94.3%,95.5%,88%,112%,93.5%,88.6%,112%,105%,103%,107%,112%,101%,110%,99.6%,95.4%,98.5%,114%,100%,–
O=C(Oc1c(Cl)c(Cl)c(Cl)c(Cl)c1Cl)C1CCCN1C(=O)OCc1ccccc1 (centres undefined),33.5%,68.3%,39.9%,60.2%,13.2%,-0.576% (active),12.4%,17.2%,67.7%,35.9%,60.9%,17.3%,72.3%,69.1%,92.2%,42.2%,50.5%,82.1%,78.9%,–
